The text below walks through data of the antibiotic and cytotoxicity screens of Wong et al. (2023).

In all, about 39,000 compounds went through this assay and about 3,300 (8.5%) were called active. This excerpt belongs to a sample that is enriched for actives.

The assay deals with HepG2. Put plainly: cytotoxicity call (relative viability < 0.9). As to conditions: 10 µM.
Take `COc1ccc(S(=O)(=O)Nc2ccc3c(c2)C(=O)N([C@H](C)CO)C[C@H](C)[C@@H](CN(C)CC2CCCCC2)OCCCC[C@@H](C)O3)cc1`: the cytotoxicity call was “inactive”. As to `COCC(=O)N1C[C@H](C)[C@@H](OC)CN(C)C(=O)c2cc(NC(=O)c3cc(C)on3)ccc2OC[C@H]1C`, the cytotoxicity call was “inactive”.

For the molecule `COc1cc2c(cc1OC)[C@@]13ON=C(c4ccc(OCCOC(=O)NCCCCCC(=O)NO)cc4)[C@@H]1CCN3CC2`, the cytotoxicity call was “inactive”.

In the case of `C[C@H](CO)N1C[C@H](C)[C@H](CN(C)C(=O)Nc2ccc(C(F)(F)F)cc2)OCCCC[C@H](C)Oc2ccc(NC(=O)CCC(F)(F)F)cc2C1=O`, the cytotoxicity call is “inactive”. In the case of `N#C[C@H]1N[C@H](CO)[C@H]1c1ccccc1`, the cytotoxicity call is “inactive”. Then `Cc1ccc(S(=O)(=O)N(C)C[C@H]2Oc3c(NS(=O)(=O)c4cccs4)cccc3C(=O)N([C@H](C)CO)C[C@@H]2C)cc1`, with “inactive”; and `CO[C@H]1CN(C)C(=O)c2cc(NC(=O)Nc3cccc(Cl)c3)ccc2OC[C@H](C)N(C(=O)Nc2c(C)noc2C)C[C@@H]1C`, with “inactive”. The value for `O=CN[C@H](Cc1ccccc1)C(=O)O` was “inactive”; that for `COc1ccc(S(=O)(=O)N(C)C[C@@H]2Oc3c(NS(=O)(=O)c4cn(C)cn4)cccc3C(=O)N([C@H](C)CO)C[C@H]2C)cc1` was “inactive”. `COc1ccc(NC(=O)Nc2ccc3c(c2)C(=O)N([C@H](C)CO)C[C@H](C)[C@H](CN(C)C(=O)Cc2ccccc2)OCCCC[C@@H](C)O3)cc1`: the cytotoxicity call is “inactive”. The value for `C[C@H]1CN([C@@H](C)CO)C(=O)c2cccc(NC(=O)CCCCCC(=O)Nc3ccccc3N)c2O[C@H]1CN(C)Cc1ccc(-c2ccccc2)cc1` was “inactive”; that for `C[C@@H]1CCCCO[C@@H](CN(C)C(=O)Nc2ccccc2)[C@@H](C)CN([C@@H](C)CO)C(=O)c2cc(NC(=O)c3ccccc3)ccc2O1` was “inactive”. Then `COC(=O)C1=C(C#N)NC(C)=C(C(=O)OC(C)C)C1c1cccc([N+](=O)[O-])c1` (centres undefined), with “active”; and `C[C@H](CO)N1C[C@H](C)[C@@H](CN(C)C(=O)NC2CCCCC2)OCc2ccccc2-c2c(n(C)c3ccccc23)C1=O`, with “inactive”. The value for `COc1ccc(N(C(=O)CSc2ncccn2)[C@@H](C(=O)NCCc2ccccc2)c2cccs2)cc1Cl` was “inactive”; that for `C[C@@H]1CN([C@@H](C)CO)C(=O)Cc2cc(NC(=O)Nc3ccc4c(c3)OCO4)ccc2O[C@@H]1CN(C)Cc1ccc(-c2ccccc2)cc1` was “inactive”; that for `Cc1ccc(S(=O)(=O)N(C)C[C@@H]2Oc3cc(Br)ccc3S(=O)(=O)N([C@H](C)CO)C[C@@H]2C)cc1` was “inactive”. In the case of `O=C1N[C@@H]2[C@@H](O)[C@@H](O)[C@H](O)[C@@H](CO)N2C1=O`, the cytotoxicity call was “inactive”.

Turning to `C[C@@H]1CN([C@@H](C)CO)C(=O)c2cc(NC(=O)Nc3ccc(C(F)(F)F)cc3)ccc2O[C@@H]1CN(C)Cc1ccc(C(=O)Nc2ccccc2N)cc1`, the cytotoxicity call was “active”.

`COCCCNC(=O)[C@@]1(Cc2ccccc2I)c2ccccc2C(=O)N(Cc2ccccc2OC)[C@H]1c1ccc(CO)cc1`: the cytotoxicity call is “inactive”. Then `COc1ccc(NC(=O)N(C)C[C@@H]2OCCCC[C@H](C)Oc3ccc(NS(=O)(=O)c4ccc(F)cc4)cc3C(=O)N([C@@H](C)CO)C[C@@H]2C)cc1`, with “inactive”; and `Cc1ccc(-c2ccc3c(c2)O[C@@H](CN(C)C(=O)CN(C)C)[C@@H](C)CN([C@H](C)CO)S3(=O)=O)cc1`, with “inactive”. Turning to `C[C@@H]1CN([C@H](C)CO)C(=O)CCCn2nncc2CO[C@@H]1CN(C)C(=O)Nc1ccc2c(c1)OCCO2`, the cytotoxicity call is “inactive”. The value for `COc1ccc(NC(=O)Nc2ccc3c(c2)C(=O)N([C@H](C)CO)C[C@H](C)[C@@H](CN(C)S(=O)(=O)c2ccc(F)cc2)OCCCC[C@H](C)O3)cc1` was “inactive”; that for `COC(=O)CCC(C)C1CCC2C3C(O)CC4CC(O)CCC4(C)C3CC(O)C12C` (centres undefined) was “active”.

With `C[C@H]1CN([C@@H](C)CO)C(=O)c2cccc(NC(=O)Nc3cccc4ccccc34)c2O[C@H]1CN(C)CC1CCCCC1`, the cytotoxicity call is “inactive”.

Turning to `C[C@@H]1CCCCO[C@@H](CN(C)Cc2ccc(Cl)c(Cl)c2)[C@H](C)CN([C@H](C)CO)C(=O)c2cc(N(C)C)ccc2O1`, the cytotoxicity call is “active”. The value for `CCCNc1nc(Nc2ccc(C#N)cc2)ncc1C#CCCCNC(=O)[C@H](C)N(C)C(=O)/C=C/CN(C)C` was “active”; that for `C[C@@H]1CCCCO[C@H](CN(C)C(=O)CCC(F)(F)F)[C@@H](C)CN([C@@H](C)CO)C(=O)c2cc(NC(=O)Cc3ccccc3)ccc2O1` was “inactive”; that for `C[C@H](CO)N1C[C@H](C)[C@@H](CN(C)C(=O)Nc2ccc(F)cc2)OCCCC[C@H](C)Oc2ccc(NC(=O)Nc3ccccc3)cc2C1=O` was “inactive”. Then `COc1ccc(S(=O)(=O)Nc2ccc3c(c2)CC(=O)N([C@@H](C)CO)C[C@@H](C)[C@@H](CN(C)Cc2ccc(-c4ccccc4)cc2)O3)cc1`, with “inactive”.

For `C[C@@H]1CN([C@H](C)CO)C(=O)c2cccc(NC(=O)c3cnccn3)c2O[C@H]1CN(C)Cc1ccccc1`, the cytotoxicity call is “active”. On to `CCC(=C/[C@H](C)C/C=C/C(C)=C/[C@@H](C)C(=O)[C@@H](C)[C@H](O)[C@@H](C)C/C(C)=C/C(=O)O)/C=C/[C@@H]1OC(=O)C=C[C@@H]1C`, for which the cytotoxicity call is “active”. The value for `C/C=C1\NC(=O)[C@H]2CSSCC/C=C/[C@H](CC(=O)N[C@H](C(C)C)C(=O)N2)OC(=O)[C@H](C(C)C)NC1=O` was “active”.
